This passage reports AC50 and outcome results from PubChem BioAssay (EPA / NIEHS).

Where a structure was tested more than once in an assay, its records may differ in their call. Calls of active or inactive are those of the source. Rule for the calls: active = hit-call score of the fitted dose curve at least 0.9, where 1 is the maximum; inactive = score below 0.9.

Read-out in one assay: Thrombomodulin, THBD (gene 7056)
Kind of assay: BSK_LPS_Thrombomodulin: BioMAP Diversity Plus: LPS Assay for Thrombomodulin Biomarker Activity (AID 2284296). The settings on record: outcome: primary human HUVEC with PBMC unless noted. Summed up: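 Thrombomodulin on the surface of LPS-activated endothelial/PBMC co-cultures was quantified by ELISA at 24 hours post-dosing, with DMSO as baseline. Parallel SRB total-protein staining flagged overt cytotoxicity.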
As for `COC(=O)Cc1ccccc1`, the half-maximal activity concentration (AC50) – broadly, the midpoint of the concentration-response curve, whichever way the signal moves – is 2180 nM (active) and the outcome was “inactive [setting not given]”.
Consider `CC(=O)OC(c1ccccc1)C(Cl)(Cl)Cl` (configuration not stated), for which the result was inactive.
For `O=C(O)C(F)(F)C(F)(F)C(F)(F)C(F)(F)C(F)(F)C(F)(F)C(F)(F)C(F)(F)C(F)(F)C(F)(F)F`, the result was inactive.
Still for that read-out and setting: next, `O=C(O)CCC(F)(C(F)(F)F)C(F)(F)F`: “inactive”; `O=C(O)C(F)(F)C(F)(F)C(F)(F)C(F)(F)C(F)(F)C(F)(F)F`: “inactive”.

Read-out in another assay: CD69, CD69 (gene 969)
The assay can be described thus: BSK_LPS_CD69: BioMAP Diversity Plus: LPS Assay for CD69 Biomarker Activity (AID 2284303). The settings on record: primary human HUVEC with PBMC. Summed up: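 CD69 surface levels were read by ELISA after 24 h chemical treatment of an LPS-stimulated HUVEC plus PBMC co-culture; positive-direction fit against DMSO vehicle.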
In the case of `COC(=O)Cc1ccccc1`, the outcome was inactive.
The same measure, in the same setting: next, `CC(=O)OC(c1ccccc1)C(Cl)(Cl)Cl` (configuration not stated): “inactive”.
In the case of `O=C(O)C(F)(F)C(F)(F)C(F)(F)C(F)(F)C(F)(F)C(F)(F)C(F)(F)C(F)(F)C(F)(F)C(F)(F)F`, the AC50 is 3330 nM (active) and the result was inactive.
Consider `O=C(O)CCC(F)(C(F)(F)F)C(F)(F)F`, for which the outcome was inactive.
On to `O=C(O)C(F)(F)C(F)(F)C(F)(F)C(F)(F)C(F)(F)C(F)(F)F`, for which the outcome was inactive.
